# Screens as filed in PubChem.
# TDP1 inh – TDP1 (human) enzyme inhibition | Q9NUW8 | recombinant TDP1, AlphaScreen DNA substrate cleavage | Potency, µM (top dose mostly 130 µM), for inactives: at the top dose activity change, negative = inhibition, actives largely listed as inhibitors | hit rate 0.28% among 350,000 | AID 485290; further: potency means the concentration at half of the fitted maximal effect; nearly all actives have a fitted effect of over 40% in size
# Target sequence (Q9NUW8 whole entry, looked up): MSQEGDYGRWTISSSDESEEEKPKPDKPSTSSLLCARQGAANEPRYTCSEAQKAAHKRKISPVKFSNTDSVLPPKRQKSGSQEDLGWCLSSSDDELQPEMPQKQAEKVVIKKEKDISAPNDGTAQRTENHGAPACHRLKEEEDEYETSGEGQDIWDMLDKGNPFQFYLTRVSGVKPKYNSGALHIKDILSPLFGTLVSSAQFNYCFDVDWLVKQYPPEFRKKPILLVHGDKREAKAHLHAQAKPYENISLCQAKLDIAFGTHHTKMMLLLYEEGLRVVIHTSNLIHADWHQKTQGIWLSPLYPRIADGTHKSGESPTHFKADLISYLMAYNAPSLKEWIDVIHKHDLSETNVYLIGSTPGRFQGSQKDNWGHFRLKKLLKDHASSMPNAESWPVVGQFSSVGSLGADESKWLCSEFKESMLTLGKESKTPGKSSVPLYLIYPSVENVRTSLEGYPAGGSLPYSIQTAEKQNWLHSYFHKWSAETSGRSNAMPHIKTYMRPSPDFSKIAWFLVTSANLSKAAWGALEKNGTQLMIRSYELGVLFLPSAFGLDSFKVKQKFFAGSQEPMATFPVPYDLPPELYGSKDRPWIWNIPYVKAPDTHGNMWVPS
#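 Tdp1 1 nM final; 15 min RT w/ cpd; substrate 15 nM, 5 min; beads 10 ug/ml, 10 min; AlphaScreen read. Neg ctrl: no enzyme.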
# ELG1 repair inh – blocks ELG1-dependent DNA repair in HEK293T cells. HEK293T ELG1-luciferase reporter, luminescence, 16 h; DNA damage induced by 5-fluorouridine. Potency, µM (top dose mostly 46.1 µM), inactives show at the top dose activity change, negative = inhibition, usual class: inhibitors. hit rate 2.3% among 330,000. AID 504467; further: potency means the concentration at half of the fitted maximal effect; nearly all actives have a fitted effect of over 55% in size
#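 Luminescence from the luciferase reporter, measured 30 min after ONE-Glo reagent at room temperature, was the read-out. Beforehand, 2,000 cells per well were exposed for 16 hr at 37 °C to 5-fluorouridine together with compound or vehicle.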
# TDP1 cell CPT – DT40-hTDP1 cell growth loss with CPT; chicken DT40 Tdp1-/-;hTDP1 cells + 20 nM CPT, ATP luminescence, 48 h; Potency, µM (highest dose often 46.2 µM), without a hit: at the top dose activity change, negative = growth inhibition, hits mostly inhibitors; hit rate 12% among 420,000; further: potency means the concentration at half of the fitted maximal effect; nearly all actives have a fitted effect of over 55% in size
#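 Chicken DT40 Tdp1-/- cells stably complemented with human TDP1 were seeded at 400 cells/well in medium containing 20 nM camptothecin, exposed to pin-transferred compounds, and grown at 37 °C for at least 48 hr. Viability was read as ATP luminescence.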
# TDP1 cell noCPT – qHTS for Inhibitors of human tyrosyl-DNA phosphodiesterase 1 (TDP1): qHTS in cells in absence of CPT | DT40 Tdp1-/- hTDP1 cells, no CPT, ATP luminescence, 48 h | Potency, µM (top dose mostly 46.2 µM), for the others: at the highest dose activity change, negative = growth inhibition, actives largely listed as inhibitors | hit rate 15% among 420,000 | AID 686978, 2013; further: potency means the concentration at half of the fitted maximal effect; nearly all actives have a fitted effect of over 55% in size
#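 Chicken DT40 Tdp1-/- cells complemented with human TDP1, screened without camptothecin (DMSO vehicle only), 400 cells/well. Compounds pin-transferred, cells incubated at 37 °C for at least 48 hr. Growth read as ATP-dependent luminescence (CellTiter-Glo, 30 min at RT).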
# IL1B secr inh – inhibitors of inflammasome signaling (IL-1 beta secretion). THP-1 LPS/ATP IL-1B secretion, AlphaLISA, 16 h; hits give low values. activity change, % at 57.5 µM. hit rate 4.7% among 360,000; in the data active means activity change below about -50%; inconclusive means mostly about -30% to -49%
#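 THP-1 cells pretreated 1 hr with compounds (up to 57.5 uM final), then stimulated with LPS (250 ng/mL final) plus ATP (1.25 mM final); secreted IL-1B measured by AlphaLISA after 16 hr, decreased signal indicating inhibition.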
# Giardia kill – kills Giardia lamblia; Giardia lamblia trophozoite viability; activity change, % at 7.66 µM, hits read low; hit rate 0.15% among 340,000; AID 540267; in the data active means activity change below about -80%; inconclusive means between about -30% and that limit;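 further: parasites exposed to compound for two days anaerobically before the ATP read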
#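 Giardia lamblia trophozoites (100 cells/well) were incubated with compounds for 48 h at 37 deg C under anaerobic conditions. Viability was read as ATP content by one-step luminescence after 15-30 min at room temperature.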
# Numbers without * were called inactive; i = inactive; ? = inconclusive; nt = no result shown; [ ] = dose if it differs, or a comment. A selection: hits, their analogues and other compounds. The true share with any hit is near 19%. Unless noted, the call rests on the fitted dose curve; in most records, active means well fitted curve in the direction sought with a large enough effect; inconclusive means small, poorly fitted or top-dose-only effect, or another doubt; inactive means no such curve, though single readings can be large; an effect the other way counts as inactive or inconclusive. On the % scale 0 is the no-effect control and ±100 the full control effect.
SMILES,TDP1 inh,ELG1 repair inh,TDP1 cell CPT,TDP1 cell noCPT,IL1B secr inh,Giardia kill
O=C(c1cnn2c(C(F)(F)F)cc(-c3ccco3)nc12)N1CCCCCC1,-8%,0%,?,-21%,12,-12
Cc1ccc(N(Cc2cccs2)C(=O)Nc2cccc(Cl)c2)cc1,-5%,nt,?,?,nt,nt
COc1ccc(-c2nnn(CC(=O)N(CC(=O)NC3CCCC3)c3ccccc3)n2)cc1OC,0%,-9%,?,15µM*,-2,-24
NS(=O)(=O)c1ccc(NC(=O)COC(=O)c2cc([N+](=O)[O-])ccc2Cl)cc1,-3%,-5%,3%,7%,-90*,8
CN(CC(=O)NCc1ccncc1)S(=O)(=O)c1ccc(F)cc1,2%,1%,-8%,-9%,?,0
CCCCN(C)C(=O)c1sc(=O)n(CC(=O)c2ccccc2OC)c1C,nt,nt,?,?,18,nt
O=C(Nc1cccc(-c2nnc(-c3ccco3)o2)c1)C(c1ccccc1)c1ccccc1,2%,13µM*,?,16µM*,-21,-2
COC(=O)C1=C(C)N(c2ccc(C(=O)OC)cc2)C(=O)C1,5%,-5%,?,?,9,-12
O=C1C(SCCO)=C(SCCO)C(=O)c2ccccc21,11%[56.1 µM],?,0.052µM*,0.16µM*,-54*,3
CC(C)CC(=O)N=Nc1c(O)[nH]c2ccccc12,3%,?,0%,-6%,-26,-23
COc1cc2c(cc1NC(=O)CSc1nnc(Cc3cccs3)n1C)oc1ccccc12,3%,?,?,?,-18,17
CC(=O)Nc1cc(C)ns1,nt,nt,-15%,-16%,0,-24
Cc1cccc(C)c1OCC(=O)N(Cc1ccco1)C1CCS(=O)(=O)C1 (centres undefined),nt,23%,-10%,-8%,-16,-5
O=C(c1cc(-c2ccco2)nc2ccccc12)N1CCCC(C(F)(F)F)C1 (centres undefined),nt,4%,?,5%,-4,-11
COc1ccc(C(=O)COC(=O)c2ccc3c(c2)OCCO3)c(OC)c1,0%,?,-18%,?,-2,-13
COc1ccc(CC(=O)N2CCc3cc(OC)c(OC)cc3C2COc2ccc(F)cc2)cc1 (centres undefined),10%,nt,13µM*,16µM*,nt,nt
CN(C)Cc1c(C(=O)N/N=C/c2ccccc2OCc2c(F)cccc2Cl)nnn1-c1nonc1N,14%,?,4.1µM*,5.2µM*,41,-2
Fc1ccc(N2CCN(Cc3nnc(-c4ccccc4)o3)CC2)cc1,1%,14%,-35%,-14%,10,10
COc1ccc(OC)c(C2CC(c3ccccc3)=NN2C(=S)Nc2ccccc2)c1 (centres undefined),4%,11%,3.7µM*,3.7µM*,34,4
O=C(Nc1cccc(-c2nnc(-c3ccco3)o2)c1)c1ccccc1,3%,-26%,?,?,-78*,0
COc1ccc(CNc2ccnc(-c3ccc(N(C)C)cc3)n2)c(OC)c1,nt,nt,26µM*,?,nt,nt
Cc1cccc(NC(=O)c2sc(-n3nc(C)c(CCC(C)C)c3C)nc2C)c1C,5%,nt,?,21µM*,nt,nt
Cc1onc(-c2ccccc2Cl)c1C(=O)Oc1ccc(Cl)cc1Cl,-5%,nt,16µM*,21µM*,nt,nt
COc1ccc(NC(=O)Cn2c(SCc3ccc(F)cc3)nc3cccnc32)cc1OC,5%,nt,3.7µM*,2.3µM*,nt,nt
Cc1cc(O)c(NC(=S)NC(=O)c2ccc(-c3ccc(Cl)cc3)o2)cc1C,11%,-29%,?,21µM*,-20,2
SMILES,TDP1 inh,ELG1 repair inh,TDP1 cell CPT,TDP1 cell noCPT,IL1B secr inh,Giardia kill
O=C(NCc1ccccc1F)Nc1nnc([C@@H]2C[C@H](O)[C@@H](CO)O2)s1,nt,nt,2%,-2%,12,nt
Cc1cccc(NC(=O)CN2CCN(C(=O)CNC(=O)c3ccc(-c4ccccc4)cc3)CC2)c1C,nt,nt,4.6µM*,2.3µM*,38,nt
CCCCCCc1cc2cc(-c3nnc(-c4ccccc4O)o3)c(=O)oc2cc1O,1%,?,8.2µM*,7.3µM*,0,-16
CCNC(=O)C1(C)CCCN(C(=O)c2nc3ccccc3s2)C1 (centres undefined),nt,nt,1%,-7%,-8,nt
CCC(=O)Nc1cccc(C(=O)OCc2cccc([N+](=O)[O-])c2)c1,3%,-15%,-7%,-4%,-10,-12
COc1ccc(S(=O)(=O)N(C)C[C@H]2Oc3ccc(NC(=O)C4CC4)cc3C(=O)N([C@H](C)CO)C[C@@H]2C)cc1,3%,?,?,?,-3,-7
Cc1cccc(CCN(CC(=O)NCc2ccc(F)cc2)C(=O)c2csnn2)c1,0%,-3%,-3%,?,?,-1
Nc1c(N=Nc2ccc([N+](=O)[O-])cc2)c(S(=O)(=O)O)cc2cc(S(=O)(=O)O)c(/C=C/c3ccccc3)c(O)c12,nt,nt,10µM*,14µM*,nt,nt
CCCOc1ccc(C(=O)N(Cc2ccccc2Cl)C2CCS(=O)(=O)C2)cc1 (centres undefined),1%,nt,?,?,nt,nt
COc1ccc(OC)c(CCNC(=O)c2cnn(-c3ccc(C)cc3C)c2C2CCN(C(=O)OC(C)(C)C)CC2)c1,5%,nt,4.6µM*,15µM*,nt,nt
COc1ccc(N(CC(=O)Nc2cc(Cl)ccc2C)S(=O)(=O)c2c(C)n[nH]c2C)cc1,5%,-17%,4.1µM*,5.2µM*,-10,7
CCCCCCN1C[C@H](n2cc(C3CC3)nn2)[C@@H](O)C[C@@H]1c1ccccc1,nt,nt,21µM*,9.2µM*,7,nt
COc1ccc(-c2csc3ncnc(N4CCN(S(=O)(=O)c5cccc(Br)c5)CC4)c23)cc1,0%,?,23µM*,9.2µM*,3,-11
O=C(O)CCCCCN1C(=O)/C(=C/c2cn(-c3ccccc3)nc2-c2cccs2)SC1=S,nt,nt,-40%,15µM*,-21,24
O=C1NC(=O)C2(CCCC2C(=O)O)N1 (centres undefined),nt,nt,1%,0%,19,22
Cc1ccc(S(=O)(=O)NCC(c2ccc(N(C)C)cc2)N2CCc3ccccc32)cc1 (centres undefined),11%,nt,?,?,nt,nt
C=CCOc1nc2c(c(=O)n(C)c(=O)n2C)n1Cc1ccccc1Cl,3%,-14%,16µM*,23µM*,3,12
COc1ccc([C@H]2CC(=O)C=C(c3ccc4cc[nH]c4c3)C2)cc1,-1%,?,26µM*,23µM*,-7,4
